Source: PubChem BioAssay (NCI)
Compounds without any hit were thinned out: in the full panel of roughly 79,000, 15% have a hit. Activity calls are given as the source filed them. No stated cut-off is given here; in the data, active means growth inhibition above about 70%; inactive means the rest.

Experiment: NCI Yeast Anticancer Drug Screen. Data for the mec2-1 strain (AID 157)
Details: S. cerevisiae mec2-1 strain, at 50.0 µM, stronger effect = higher value
How it was run: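 Each compound was tested on mec2-1 yeast, a strain altered in DNA damage repair or cell cycle control. Growth inhibition is reported relative to vehicle.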

SMILES | growth inhibition
C/C=C1\CN2CCC1CC2C(O)c1ccnc2ccc(O)cc12 (stereo unspecified) | -13.7% (inactive)
CCOC(=O)c1ccc2nc(-c3ccc(S(=O)(=O)F)cc3)cc(Cl)c2c1 | -9.95% (inactive)
CC(Cc1ccccc1)N(C)CC1C(=O)C2CCC1C2 (stereo unspecified) | -12.6% (inactive)
Brc1ccc(C[N+]23CCN(CC2)CC3)cc1 | -35.1% (inactive)
CSC(=S)NNC(=O)c1cccc(S(=O)(=O)F)c1 | -8.8% (inactive)
O=c1[nH]c(=O)c2[nH]c(N=Nc3ccc(N(CCCl)CCCl)cc3)nc2[nH]1 | 6.1% (inactive)
COc1ccccc1NC1=NCCS1 | -12.9% (inactive)
CCCCCC(C)C1C(=O)NC(=O)NC1=O (stereo unspecified) | 12.9% (inactive)
O=C(/C=C/c1ccccc1)NCCc1cnc[nH]1 | 1.55% (inactive)
O=c1c2ccccc2[nH]c(=S)n1-c1cccc(Cl)c1 | 16.1% (inactive)
O=[As]c1ccc2c(c1)NC(O)=CO2 (stereo unspecified) | 38.6% (inactive)
Clc1cccc(NC2=NCCS2)c1 | -32.6% (inactive)
O=c1c2ccc(Cl)cc2[nH]c(=S)n1-c1ccc(Cl)cc1 | -9.25% (inactive)
O=C(CBr)OCCCS(=O)(=O)O | -34.4% (inactive)
CCCOP(=O)(CCl)OCCC | -5.05% (inactive)
Cc1ccc(-n2c(=S)[nH]c3ccccc3c2=O)cc1 | -7.95% (inactive)
Cc1cccc(-c2cc(Cl)c3cc(S(=O)(=O)F)ccc3n2)c1 | -25.4% (inactive)
COc1ccc(S(=O)(=O)F)cc1NC(=O)c1ccc2ccccc2c1O | 7.75% (inactive)
NC(=O)NNc1ccc([N+](=O)[O-])cc1[N+](=O)[O-] | -5.4% (inactive)

SMILES | growth inhibition
CN1C2c3ccccc3C3C4c5ccccc5C(C31)C(C2[N+](=O)[O-])N4C (stereo unspecified) | -30.8% (inactive)
CCCCCCNC1C=CCC1 (stereo unspecified) | -2.55% (inactive)
COc1ccc(-n2c(=S)[nH]c3ccccc3c2=O)cc1 | -9.7% (inactive)
CCCCCCCBr | 9% (inactive)
C(=C\c1cccs1)/CN1CCC2CCC(C2)C1 (stereo unspecified) | -4.15% (inactive)
Nc1ccc([As](=O)(O)O)cc1C(=O)O | -18.8% (inactive)
O=[N+]([O-])c1ccc(C[N+]23CCN(CC2)CC3)cc1 | -16.7% (inactive)
Cc1ccc(-n2c(=S)[nH]c3ccccc3c2=O)cc1F | -25.9% (inactive)
NC(=NC1CCCCCCCCCCC1)N[N+](=O)[O-] | 9.6% (inactive)
COc1cccc(N=C(N)N[N+](=O)[O-])c1 | -32% (inactive)
CC1C2C=CC1C(c1c3ccc(=O)cc-3oc3cc(O)ccc13)C2C(=O)O (stereo unspecified) | 2.15% (inactive)
CC1NCCc2cc(O)c(O)cc21 (stereo unspecified) | 6.3% (inactive)
c1ccc2c(c1)O[As](O[As]1Oc3ccccc3O1)O2 | 4.75% (inactive)
CC(=O)c1ccccc1N=Nc1ccc(N(CCCl)CCCl)cc1C | 19.7% (inactive)
O=C(CBr)OCS(=O)(=O)O | -31.6% (inactive)
CN1CCN(c2ccc(Cl)cc2)CC1 | -17.6% (inactive)
Cc1ccc(-c2cc(Cl)c3cc(S(=O)(=O)F)ccc3n2)cc1 | -16.6% (inactive)
O=C(CCN1CC=C(c2ccccc2)CC1)NCc1ccccc1 | -6.8% (inactive)
CNCCc1ccc(O)c(O)c1 | -13.2% (inactive)

Experiment: NCI Yeast Anticancer Drug Screen. Data for the cln2 rad14 strain (AID 165);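 further: 0% = growth equal to vehicle treated cultures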
Details: S. cerevisiae cln2 rad14 strain, at 50.0 µM, stronger effect = higher value
How it was run: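 Test compounds were added to cln2 rad14 yeast cultures; inhibition of growth was then determined by comparison with vehicle treatment.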

SMILES | growth inhibition
O=c1[nH]c(=O)c2[nH]c(N=Nc3ccc(N(CCCl)CCCl)cc3)nc2[nH]1 | 38.1% (inactive)
CCCCCC(C)C1C(=O)NC(=O)NC1=O (stereo unspecified) | 5.7% (inactive)
O=[As]c1ccc2c(c1)NC(O)=CO2 (stereo unspecified) | 27.9% (inactive)
CCCCCCNC1C=CCC1 (stereo unspecified) | -15.6% (inactive)
C(=C\c1cccs1)/CN1CCC2CCC(C2)C1 (stereo unspecified) | -17.1% (inactive)
Nc1ccc([As](=O)(O)O)cc1C(=O)O | -11% (inactive)
Clc1cccc2ccccc12 | 14.1% (inactive)
NC(Cc1ccccc1)c1nn[nH]n1 (stereo unspecified) | -40.6% (inactive)

Experiment: NCI Yeast Anticancer Drug Screen. Data for the bub3 strain (AID 167)
Details: S. cerevisiae bub3 mutant strain, at 50.0 µM, stronger effect = higher value
How it was run: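 Screening used yeast with an engineered genetic alteration affecting cell cycle control. Compound-exposed cultures were compared with vehicle cultures, and reduced growth was taken as inhibition.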

SMILES | growth inhibition
O=c1[nH]c(=O)c2[nH]c(N=Nc3ccc(N(CCCl)CCCl)cc3)nc2[nH]1 | 10.7% (inactive)
O=[As]c1ccc2c(c1)NC(O)=CO2 (stereo unspecified) | 20.4% (inactive)
CCCCCCCBr | -5.45% (inactive)
C(=C\c1cccs1)/CN1CCC2CCC(C2)C1 (stereo unspecified) | 6.35% (inactive)
Nc1ccc([As](=O)(O)O)cc1C(=O)O | 7.2% (inactive)
CC(=O)c1ccccc1N=Nc1ccc(N(CCCl)CCCl)cc1C | 20.5% (inactive)
Clc1cccc2ccccc12 | 3.4% (inactive)
NC(Cc1ccccc1)c1nn[nH]n1 (stereo unspecified) | -17.4% (inactive)

Experiment: NCI Yeast Anticancer Drug Screen. Data for the mlh1 rad18 strain (AID 175)
Details: S. cerevisiae mlh1 rad18 strain growth inhibition; at 50.0 µM; stronger effect = higher value
How it was run: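 Inhibition values reflect reduced growth of mutant yeast versus vehicle-treated controls following compound exposure; the mutations affect DNA damage repair.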

SMILES | growth inhibition
C/C=C1\CN2CCC1CC2C(O)c1ccnc2ccc(O)cc12 (stereo unspecified) | 32.2% (inactive)
CCOC(=O)c1ccc2nc(-c3ccc(S(=O)(=O)F)cc3)cc(Cl)c2c1 | 23.5% (inactive)
CC(Cc1ccccc1)N(C)CC1C(=O)C2CCC1C2 (stereo unspecified) | 6.25% (inactive)
Brc1ccc(C[N+]23CCN(CC2)CC3)cc1 | -16% (inactive)
CSC(=S)NNC(=O)c1cccc(S(=O)(=O)F)c1 | 50.7% (inactive)
O=c1[nH]c(=O)c2[nH]c(N=Nc3ccc(N(CCCl)CCCl)cc3)nc2[nH]1 | 17.6% (inactive)
COc1ccccc1NC1=NCCS1 | 15.4% (inactive)
CCCCCC(C)C1C(=O)NC(=O)NC1=O (stereo unspecified) | -6% (inactive)
O=C(/C=C/c1ccccc1)NCCc1cnc[nH]1 | 16.4% (inactive)
O=c1c2ccccc2[nH]c(=S)n1-c1cccc(Cl)c1 | 27.4% (inactive)
O=[As]c1ccc2c(c1)NC(O)=CO2 (stereo unspecified) | 32.5% (inactive)
Clc1cccc(NC2=NCCS2)c1 | -40.8% (inactive)
O=c1c2ccc(Cl)cc2[nH]c(=S)n1-c1ccc(Cl)cc1 | 11% (inactive)
O=C(CBr)OCCCS(=O)(=O)O | -33.8% (inactive)
CCCOP(=O)(CCl)OCCC | 8.25% (inactive)
Cc1ccc(-n2c(=S)[nH]c3ccccc3c2=O)cc1 | -20.9% (inactive)
Cc1cccc(-c2cc(Cl)c3cc(S(=O)(=O)F)ccc3n2)c1 | -33.4% (inactive)
COc1ccc(S(=O)(=O)F)cc1NC(=O)c1ccc2ccccc2c1O | 41.6% (inactive)
NC(=O)NNc1ccc([N+](=O)[O-])cc1[N+](=O)[O-] | 14.8% (inactive)

SMILES | growth inhibition
CN1C2c3ccccc3C3C4c5ccccc5C(C31)C(C2[N+](=O)[O-])N4C (stereo unspecified) | -13.5% (inactive)
CCCCCCNC1C=CCC1 (stereo unspecified) | 4.25% (inactive)
COc1ccc(-n2c(=S)[nH]c3ccccc3c2=O)cc1 | 4.8% (inactive)
CCCCCCCBr | 15.3% (inactive)
C(=C\c1cccs1)/CN1CCC2CCC(C2)C1 (stereo unspecified) | -10.8% (inactive)
Nc1ccc([As](=O)(O)O)cc1C(=O)O | -2.3% (inactive)
O=[N+]([O-])c1ccc(C[N+]23CCN(CC2)CC3)cc1 | 3.8% (inactive)
Cc1ccc(-n2c(=S)[nH]c3ccccc3c2=O)cc1F | -18.1% (inactive)
NC(=NC1CCCCCCCCCCC1)N[N+](=O)[O-] | 12.3% (inactive)
COc1cccc(N=C(N)N[N+](=O)[O-])c1 | -7.25% (inactive)
CC1C2C=CC1C(c1c3ccc(=O)cc-3oc3cc(O)ccc13)C2C(=O)O (stereo unspecified) | 21.4% (inactive)
CC1NCCc2cc(O)c(O)cc21 (stereo unspecified) | 40% (inactive)
c1ccc2c(c1)O[As](O[As]1Oc3ccccc3O1)O2 | 10.2% (inactive)
O=C(CBr)OCS(=O)(=O)O | -6.2% (inactive)
CN1CCN(c2ccc(Cl)cc2)CC1 | 0.7% (inactive)
Cc1ccc(-c2cc(Cl)c3cc(S(=O)(=O)F)ccc3n2)cc1 | -9.1% (inactive)
O=C(CCN1CC=C(c2ccccc2)CC1)NCc1ccccc1 | 8.55% (inactive)
CNCCc1ccc(O)c(O)c1 | -6.15% (inactive)
